According to PubChem BioAssay (NCATS):
Results filed as inconclusive are left out. The source made the active and inactive calls. Unless noted, calls follow the shape of the dose curve; as a rule, active = well fitted curve in the direction sought with a large enough effect; inconclusive = small, poorly fitted or top-dose-only effect, or another doubt; inactive = no such curve, though single readings can be large; an effect the other way counts as inactive or inconclusive.

Experiments:
[1] = AP1 Signaling Pathway (AID 357; active = well fitted curve in either direction with a large enough effect, not every such curve was filed as active; also: % is scaled to controls: 0 for no effect and ±100 for the full control effect)
Procedure, shortened: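 ME-180 cells with beta-lactamase reporter under AP-1 response element, stimulated with EC50 EGF; compounds tested in titration series, 5 h at 37 °C. CCF4 substrate added 2.5 h at room temperature; 460/530 nm emission ratio gave %activity and AC50.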

[2] = target: Cytochrome P450 1A2 (Homo sapiens) (UniProt P05177); assay: p450-cyp1a2 (AID 410; calls by dose curve; also: potency is read from the fitted curve at half-maximal effect)
Procedure, shortened: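 Human CYP1A2 (20nM) demethylated Luciferin-ME at its Km (100uM) in 100mM KPO4. After 10 min compound preincubation, NADPH regeneration ran the reaction 60 min at room temperature. Luciferin was read by luminescence, normalized to 57 uM furafylline.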

[3] = NFAT Signaling Pathway (AID 444; active = well fitted curve in either direction with a large enough effect, not every such curve was filed as active;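 also: carbachol stimulus at about its EC50 of 1 µM final; % is scaled to controls: 0 for no effect and ±100 for the full control effect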); conditions: Jurkat NFAT-bla M1, carbachol, beta-lactamase ratio, 5 h; at 38 µM (top of the series)
Procedure, shortened: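 Jurkat cells carrying an NFAT-driven β-lactamase reporter and co-transfected muscarinic M1 receptor were treated with compound plus carbachol (1 uM final, an EC50 level) for 5 h at 37 °C. CCF4 loading followed for 1 h at RT; 460/530 nm ratio gave %activity.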

[4] = Stat Signaling Pathway (AID 446; active = well fitted curve in either direction with a large enough effect, not every such curve was filed as active;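 also: ME-180 cervical cancer cells given 40 pM IL-6 alongside compound; SIE-controlled beta-lactamase reporter measured as 460/530 nm FRET emission ratio; % is scaled to controls: 0 for no effect and ±100 for the full control effect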)
Procedure, shortened: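 ME-180 SIE-bla cells; overnight plating; cpd + IL-6 40 pM, 5 h, 37 C; LiveBLAzer 2.5 h RT; 460/530 nm emission ratio. Normalized to 300 pM IL-6 and 125 nM JAK inhibitor controls.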

[5] = target: Glucocorticoid receptor (Homo sapiens) (UniProt P04150); assay: GR-GFP Redistribution (AID 450;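 active = compounds whose dose series gives a full or clear partial fitted curve of increased nuclear translocation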; also: potency is read from the fitted curve at half-maximal effect); conditions: U2OS GR-GFP nuclear translocation, laser cytometry, 2 h
[6] = target: Glucocorticoid receptor (Homo sapiens) (UniProt P04150); assay: GR-EFC Redistribution (AID 451; calls by dose curve; also: potency is read from the fitted curve at half-maximal effect); conditions: CHO-K1 GR-EFC translocation, beta-gal luminescence, 2 h
Procedure, shortened: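 CHO-K1 cells stably expressing nuclear-localized β-gal enzyme acceptor and GR fused C-terminally to the enzyme donor fragment; ligand-driven nuclear translocation restores β-gal by complementation. Compounds titrated up to 46 uM final, 2 h at 37 °C; luminescence read.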

[7] = target: Mitogen-activated protein kinase 10 (Mus musculus) (UniProt Q61831); assay: JNK3 AlphaScreen Assay (AID 530; active = well fitted curve in either direction with a large enough effect, not every such curve was filed as active;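 also: kinase came from lysate of stimulated human HepG2 cells; signal reports phosphorylation of biotinylated GST-cJun 1-79 at Ser73 with 10 µM ATP; % is scaled to controls: 0 for no effect and ±100 for the full control effect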)
Procedure, shortened: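 JNK3 came from HepG2 lysates pre-activated with IL-1beta and TNF-alpha and phosphorylated biotinylated GST-cJun (1-79) at 10 uM ATP, pH 7.6, room temperature. Compounds were titrated. AlphaScreen signal used anti-phospho-cJun (Ser73) antibody.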

[8] = target: 3',5'-cyclic-AMP phosphodiesterase 4B (Homo sapiens) (UniProt Q07343); assay: qHTS Assay for Inhibitors of PDE-IV (AID 607; active = well fitted activation curve with a large enough effect in the main read-out, with a control signal flat, not every such curve was filed as active; also: % of control where 0% means no effect)
Procedure, shortened: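 ACTOne HEK293 cells carry a modified cAMP-gated CNG channel and express endogenous PDE4; plated 1000 cells/well, compounds up to 22.9 uM final. Membrane-potential dye fluorescence (ex 535/em 590) was read; parental cells received 10 uM forskolin + 100 uM RO 20-1724.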

[9] = target: Guanine nucleotide-binding protein G(i) subunit alpha-1 (Homo sapiens) (UniProt P63096); assay: qHTS Assay for Inhibitors of RGS12 GoLoco Motif Activity (Green Fluorophore) (AID 879);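 also: 0% = labeled peptide with Gαi1 and full inhibition = labeled peptide alone without protein; negative values mean loss of peptide binding seen as reduced polarization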
Procedure, shortened: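 Fluorescence polarization assay: 50 nM Gαi1 with 10 nM FITC-labeled RGS12 GoLoco peptide in 10 mM Tris pH 7.5, 150 mM NaCl, 0.1 mM GDP, 0.05% NP40, 10 min at room temperature with compound.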

[10] = target: Cytochrome P450 3A4 (Homo sapiens) (UniProt P08684); assay: qHTS Assay for Inhibitors and Substrates of Cytochrome P450 3A4 (AID 884); also: % is scaled to controls: 0 for no effect and ±100 for the full control effect; nearly all actives have a fitted effect of over 50% in size
Procedure, shortened: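 20 nM human CYP3A4 with 25 uM Luciferin-PPXE (at KM) in 200 mM KPO4, preincubated 10 min with compound; NADPH regeneration started a 60 min RT reaction. Luciferin detected by luminescence, normalized to 57 uM ketoconazole as full inhibition.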

[11] = target: Cytochrome P450 3A4 (Homo sapiens) (UniProt P08684); assay: qHTS Assay for Activators of Cytochrome P450 3A4 (AID 885); also: potency is read from the fitted curve at half-maximal effect; nearly all actives have a fitted effect of over 65% in size
Procedure, shortened: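 20nM CYP3A4 + 25uM Luciferin-PPXE (=KM), 200mM KPO4; cpd 10 min RT; NADPH regen, 60 min RT; stop w/ detection buffer, 20 min; luminescence. Normalized to 57 uM ketoconazole.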

[12] = qHTS Assay for Identification of Small Molecule Antagonists for NFkB Signaling Pathway (AID 895; active = well fitted inhibition curve with a large enough effect in the signal ratio, with a control signal flat, not every such curve was filed as active; the % refers to the signal ratio; also: % is scaled to controls: 0 for no effect and ±100 for the full control effect)
Procedure, shortened: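 NFkB-bla ME-180 cervical carcinoma cells with beta-lactamase reporter under NFkB response element; compounds added, then TNF alpha at 10 pM final (EC50), 5 h at 37 C. LiveBLAzer substrate 2 h, room temperature; emission 460/530 nm at 405 nm excitation.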

[13] = target: Cytochrome P450 2C19 (Homo sapiens) (UniProt P33261); assay: qHTS Assay for Inhibitors and Substrates of Cytochrome P450 2C19 (AID 899); also: potency is read from the fitted curve at half-maximal effect; nearly all actives have a fitted effect of over 60% in size
Procedure, shortened: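 NADPH-dependent conversion of Luciferin-H EGE (10uM, at KM) by 5nM enzyme in 50mM KPO4, 60 min at 37C following 10 min compound preincubation. Stopped with luciferin detection buffer; luminescence read after 20 min.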

[14] = target: Muscarinic acetylcholine receptor M1 (Rattus norvegicus) (UniProt P08482); assay: qHTS Assay for Antagonists of Acetylcholine Muscarinic M1 Receptor: Kinetic Measurement of Intracellular Calcium Response (AID 943);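 also: Fluo-4 calcium signal as peak divided by basal fluorescence over 4 min; nearly all actives have a fitted effect of over 75% in size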
Procedure, shortened: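 CHO cells stably expressing rat M1 were loaded with no-wash Fluo-4 dye for 1 h at 37C, pre-incubated 10 min with compound, then challenged with EC80 carbachol (100 nM final); kinetic calcium read 4 min, peak/basal ratio.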

[15] = target: Muscarinic acetylcholine receptor M1 (Rattus norvegicus) (UniProt P08482); assay: qHTS Assay for Antagonists of Acetylcholine Muscarinic M1 Receptor: Measurement of IP-One Response (AID 944); also: nearly all actives have a fitted effect of over 75% in size
Procedure, shortened: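 CHO cells expressing rat M1 receptor, recovered overnight, were pre-incubated 10 min with compound, then stimulated 30 min with carbachol at EC80 (200 nM) in LiCl-containing buffer, pH 7.4. IP1 accumulation was read by HTRF (620/665 nm).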

[16] = target: Pyruvate kinase PKM (Homo sapiens) (UniProt P14618); assay: qHTS Assay for Activators of Human Muscle Pyruvate Kinase (AID 954; active = well fitted curve in the direction sought with a large enough effect, not every such curve was filed as active;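 also: 0% = uninhibited enzyme and -100% = no enzyme or full thiadiazolimine inhibition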)
Procedure, shortened: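 Luminescence from a luciferase ATP-detection/stop reagent reported PKM2 activity. Reactions contained 0.1 nM purified human enzyme, 0.5 mM PEP, 0.1 mM ADP and 7 mM MgCl2 at pH 7.2, run 1 h at RT.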

[17] = target: Alpha-galactosidase (Coffea arabica) (UniProt Q42656); assay: Counterscreen for Glucocerebrosidase Inhibitors: qHTS Assay for Coffee Bean alpha-Galactosidase at pH 4.5 (AID 957);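 also: plate controls were enzyme alone for no effect and no enzyme for full effect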
Procedure, shortened: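 Green coffee bean enzyme (2 nM final) was incubated with compounds (0.7 nM to 77 uM) and 4-methylumbelliferyl alpha-D-galactopyranoside (80 uM final) in 50 mM citric acid, 0.005% Tween-20, pH 4.5, 20 min at room temperature; AC50 from Hill fits.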

[18] = target: Pyruvate kinase (Leishmania mexicana) (UniProt Q27686); assay: qHTS Validation Assay for Activators of Leishmania Mexicana Pyruvate Kinase (AID 959)
Procedure, shortened: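 qHTS eight-point titrations against 0.2 nM LmPYK (E451W) in imidazole buffer pH 7.2 with 0.5 mM PEP, 0.1 mM ADP; 1 h, room temperature. Readout: PKLight luminescence, normalized to neutral DMSO wells.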

[19] = target: Alpha-galactosidase A (Homo sapiens) (UniProt P06280); assay: Counterscreen for Glucocerebrosidase Inhibitors: qHTS Assay for Human alpha-Galactosidase at pH 4.5 (AID 992); also: 0% is about no effect
Procedure, shortened: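 Enzyme at 2 nM final was combined with compound (0.7 nM to 77 uM) and 80 uM 4-methylumbelliferyl alpha-D-galactopyranoside in 50 mM citric acid, 0.005% Tween-20, pH 4.5. After 20 min at room temperature, fluorescence was read (Ex 365/Em 440 nm); AC50 came from Hill fits.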

[20] = target: alpha-glucosidase (Oryza sativa, rice) (UniProt Q653V4); assay: Counterscreen for Glucocerebrosidase Inhibitors: qHTS Assay for Rice alpha-Glucosidase at pH 5.0 (AID 997);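 also: 0% = full activity with enzyme and -100% = basal without enzyme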
Procedure, shortened: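 Rice alpha-glucosidase (4 nM final) with 400 uM 4-methylumbelliferyl-alpha-D-glucopyranoside in citrate buffer pH 5.0, 20 min at room temperature, stopped at pH 10; fluorescence 365/440 nm, compounds 0.7 nM–77 uM, AC50 from Hill fits.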

[21] = target: Alpha-galactosidase (Coffea arabica) (UniProt Q42656); assay: Counterscreen for Glucocerebrosidase Inhibitors: qHTS Assay for Coffee Bean alpha-Galactosidase at pH 5.9 (AID 998);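 also: plate controls were uninhibited enzyme for no effect and no-enzyme basal signal for full effect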
Procedure, shortened: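 Green coffee bean enzyme (2 nM final) was incubated with compounds (0.7 nM–77 uM) and 4-methylumbelliferyl alpha-D-galactopyranoside (80 uM) in citrate buffer pH 5.9, 20 min at room temperature. High-pH stop; fluorescence 365/440 nm; AC50 from Hill fits.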

[22] = Validation of Assay for Modulators of Lamin A Splicing (AID 1459; active = well fitted curve in the direction sought with a large enough effect in the signal ratio; the % refers to the signal ratio;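 also: cells exposed to compound for two days before reading; 0% is about no effect; ratio rise marks activators and ratio drop marks inhibitors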)
Procedure, shortened: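 S3 HeLa stably expressing lamin A-EGFP splicing minigene and DsRed2, 600 cells/well in Opti-MEM with 2% FBS, treated 48 h at 37C; laser-scanning cytometry gives GFP/RFP total intensity ratio; ancitabine positive control, 0.5% DMSO vehicle.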

[23] = target: DNA repair nuclease/redox regulator APEX1 (Homo sapiens) (UniProt P27695); assay: qHTS Validation Assay for Inhibitors of the Human Apurinic/apyrimidinic Endonuclease 1 (APE1) (AID 1705)
Procedure, shortened: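 Fluorogenic double-stranded THF abasic-site substrate (5'-TAMRA/3'-BHQ-2), 50 nM final. Enzyme preincubated with compound 15 min at room temperature, then substrate added. Kinetic fluorescence (ex 525/em 598 nm) read three times at 60 s intervals; activity taken as third-minus-first read difference.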

Chain of Cytochrome P450 3A4 (Homo sapiens) (P08684 whole entry, looked up): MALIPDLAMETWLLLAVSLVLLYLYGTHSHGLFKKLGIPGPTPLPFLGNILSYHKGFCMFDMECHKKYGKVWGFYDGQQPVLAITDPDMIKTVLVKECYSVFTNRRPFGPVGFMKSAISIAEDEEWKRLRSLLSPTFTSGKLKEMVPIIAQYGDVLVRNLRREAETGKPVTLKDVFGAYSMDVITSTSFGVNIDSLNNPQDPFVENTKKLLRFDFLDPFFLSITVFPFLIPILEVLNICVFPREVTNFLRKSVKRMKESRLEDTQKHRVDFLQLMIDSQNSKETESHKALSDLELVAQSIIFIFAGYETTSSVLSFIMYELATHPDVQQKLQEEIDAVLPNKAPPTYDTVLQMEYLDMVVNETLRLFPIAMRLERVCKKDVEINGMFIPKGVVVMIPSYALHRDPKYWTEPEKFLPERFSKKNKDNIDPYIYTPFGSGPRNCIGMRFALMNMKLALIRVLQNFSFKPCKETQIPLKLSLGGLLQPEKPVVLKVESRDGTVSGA
Chain of Alpha-galactosidase (Coffea arabica) (Q42656 whole entry, looked up): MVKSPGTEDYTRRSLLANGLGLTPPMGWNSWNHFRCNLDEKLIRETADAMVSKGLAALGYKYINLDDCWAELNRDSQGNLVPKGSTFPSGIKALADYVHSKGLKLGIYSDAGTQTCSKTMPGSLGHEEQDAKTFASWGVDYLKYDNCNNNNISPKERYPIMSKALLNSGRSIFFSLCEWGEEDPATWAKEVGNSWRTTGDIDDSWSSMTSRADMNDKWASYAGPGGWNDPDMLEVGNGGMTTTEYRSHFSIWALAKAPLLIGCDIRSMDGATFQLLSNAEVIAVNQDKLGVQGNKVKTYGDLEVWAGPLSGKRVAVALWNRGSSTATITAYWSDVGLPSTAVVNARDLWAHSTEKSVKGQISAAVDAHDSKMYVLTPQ
Chain of Muscarinic acetylcholine receptor M1 (Rattus norvegicus) (P08482 whole entry, looked up): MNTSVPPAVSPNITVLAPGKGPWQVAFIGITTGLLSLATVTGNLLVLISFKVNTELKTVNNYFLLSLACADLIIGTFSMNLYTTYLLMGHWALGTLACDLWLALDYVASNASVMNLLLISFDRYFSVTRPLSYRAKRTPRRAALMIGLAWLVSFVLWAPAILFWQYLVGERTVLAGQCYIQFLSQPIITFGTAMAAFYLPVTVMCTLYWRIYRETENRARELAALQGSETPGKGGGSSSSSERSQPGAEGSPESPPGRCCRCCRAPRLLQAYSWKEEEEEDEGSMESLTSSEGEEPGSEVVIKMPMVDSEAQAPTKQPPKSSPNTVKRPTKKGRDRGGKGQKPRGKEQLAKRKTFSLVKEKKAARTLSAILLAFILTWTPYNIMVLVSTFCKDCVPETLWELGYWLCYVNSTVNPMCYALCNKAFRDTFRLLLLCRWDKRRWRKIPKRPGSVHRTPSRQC
Chain of Glucocorticoid receptor (Homo sapiens) (P04150 whole entry, looked up, the tested form may be a part): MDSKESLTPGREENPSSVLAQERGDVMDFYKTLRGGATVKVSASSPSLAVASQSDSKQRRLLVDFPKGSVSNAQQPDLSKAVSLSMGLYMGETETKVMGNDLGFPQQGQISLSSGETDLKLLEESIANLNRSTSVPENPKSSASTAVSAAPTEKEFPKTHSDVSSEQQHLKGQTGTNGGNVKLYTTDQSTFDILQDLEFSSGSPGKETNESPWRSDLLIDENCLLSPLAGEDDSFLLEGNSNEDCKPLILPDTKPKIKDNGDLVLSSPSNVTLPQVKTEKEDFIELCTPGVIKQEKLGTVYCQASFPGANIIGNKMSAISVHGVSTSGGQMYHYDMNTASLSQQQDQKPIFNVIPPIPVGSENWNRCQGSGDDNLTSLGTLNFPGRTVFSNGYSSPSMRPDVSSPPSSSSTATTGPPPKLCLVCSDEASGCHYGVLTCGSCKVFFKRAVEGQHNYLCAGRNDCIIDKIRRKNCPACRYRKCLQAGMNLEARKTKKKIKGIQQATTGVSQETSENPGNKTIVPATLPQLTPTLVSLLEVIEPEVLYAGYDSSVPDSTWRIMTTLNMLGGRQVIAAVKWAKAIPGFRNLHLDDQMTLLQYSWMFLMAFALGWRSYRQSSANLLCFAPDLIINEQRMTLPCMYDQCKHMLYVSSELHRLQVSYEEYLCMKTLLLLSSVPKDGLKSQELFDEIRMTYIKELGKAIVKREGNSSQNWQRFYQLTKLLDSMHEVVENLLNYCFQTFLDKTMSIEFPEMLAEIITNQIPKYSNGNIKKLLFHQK
Chain of Alpha-galactosidase A (Homo sapiens) (P06280 whole entry, looked up): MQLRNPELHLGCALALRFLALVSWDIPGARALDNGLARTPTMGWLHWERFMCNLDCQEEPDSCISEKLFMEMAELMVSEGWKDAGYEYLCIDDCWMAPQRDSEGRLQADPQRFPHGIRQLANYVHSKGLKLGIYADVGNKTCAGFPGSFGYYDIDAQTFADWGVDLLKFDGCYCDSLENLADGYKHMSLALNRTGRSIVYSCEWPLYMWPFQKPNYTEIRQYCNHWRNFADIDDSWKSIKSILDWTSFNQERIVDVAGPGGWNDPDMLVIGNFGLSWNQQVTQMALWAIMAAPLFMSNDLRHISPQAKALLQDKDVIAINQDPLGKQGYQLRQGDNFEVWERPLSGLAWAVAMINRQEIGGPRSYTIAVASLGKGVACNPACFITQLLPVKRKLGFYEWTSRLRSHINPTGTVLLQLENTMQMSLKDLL
Chain of DNA repair nuclease/redox regulator APEX1 (Homo sapiens) (P27695 whole entry, looked up): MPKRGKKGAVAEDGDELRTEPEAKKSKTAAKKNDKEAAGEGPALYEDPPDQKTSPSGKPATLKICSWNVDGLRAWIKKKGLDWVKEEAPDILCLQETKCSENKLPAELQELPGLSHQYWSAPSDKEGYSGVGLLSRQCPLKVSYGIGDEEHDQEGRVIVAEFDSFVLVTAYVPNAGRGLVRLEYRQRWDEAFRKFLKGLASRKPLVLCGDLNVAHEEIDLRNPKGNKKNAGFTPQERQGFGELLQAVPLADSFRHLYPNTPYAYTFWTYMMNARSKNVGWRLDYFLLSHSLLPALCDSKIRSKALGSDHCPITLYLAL
Chain of Pyruvate kinase (Leishmania mexicana) (Q27686 2-499 E452W): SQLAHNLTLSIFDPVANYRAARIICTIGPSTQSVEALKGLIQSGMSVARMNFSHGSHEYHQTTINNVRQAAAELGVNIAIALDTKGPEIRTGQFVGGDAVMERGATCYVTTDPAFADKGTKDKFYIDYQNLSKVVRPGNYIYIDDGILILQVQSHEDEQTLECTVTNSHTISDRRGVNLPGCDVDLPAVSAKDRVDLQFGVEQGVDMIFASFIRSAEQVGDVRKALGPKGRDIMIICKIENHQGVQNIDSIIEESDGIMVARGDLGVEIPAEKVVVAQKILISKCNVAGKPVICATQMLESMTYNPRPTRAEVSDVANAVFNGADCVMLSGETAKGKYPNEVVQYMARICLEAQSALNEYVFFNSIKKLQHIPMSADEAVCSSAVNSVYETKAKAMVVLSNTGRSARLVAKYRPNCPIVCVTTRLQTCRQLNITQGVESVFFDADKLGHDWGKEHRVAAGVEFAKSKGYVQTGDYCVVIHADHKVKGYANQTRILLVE
Chain of Guanine nucleotide-binding protein G(i) subunit alpha-1 (Homo sapiens) (P63096 whole entry, looked up): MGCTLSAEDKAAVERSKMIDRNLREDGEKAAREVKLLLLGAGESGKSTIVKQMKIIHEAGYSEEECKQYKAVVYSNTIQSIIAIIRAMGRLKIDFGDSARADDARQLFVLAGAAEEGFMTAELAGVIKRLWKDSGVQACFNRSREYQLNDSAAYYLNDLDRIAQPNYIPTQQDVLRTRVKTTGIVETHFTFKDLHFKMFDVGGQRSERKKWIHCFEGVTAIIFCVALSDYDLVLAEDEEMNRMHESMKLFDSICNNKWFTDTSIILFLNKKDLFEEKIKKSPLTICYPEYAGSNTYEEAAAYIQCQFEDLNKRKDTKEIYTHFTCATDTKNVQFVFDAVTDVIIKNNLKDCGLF
Chain of Cytochrome P450 2C19 (Homo sapiens) (P33261 whole entry, looked up): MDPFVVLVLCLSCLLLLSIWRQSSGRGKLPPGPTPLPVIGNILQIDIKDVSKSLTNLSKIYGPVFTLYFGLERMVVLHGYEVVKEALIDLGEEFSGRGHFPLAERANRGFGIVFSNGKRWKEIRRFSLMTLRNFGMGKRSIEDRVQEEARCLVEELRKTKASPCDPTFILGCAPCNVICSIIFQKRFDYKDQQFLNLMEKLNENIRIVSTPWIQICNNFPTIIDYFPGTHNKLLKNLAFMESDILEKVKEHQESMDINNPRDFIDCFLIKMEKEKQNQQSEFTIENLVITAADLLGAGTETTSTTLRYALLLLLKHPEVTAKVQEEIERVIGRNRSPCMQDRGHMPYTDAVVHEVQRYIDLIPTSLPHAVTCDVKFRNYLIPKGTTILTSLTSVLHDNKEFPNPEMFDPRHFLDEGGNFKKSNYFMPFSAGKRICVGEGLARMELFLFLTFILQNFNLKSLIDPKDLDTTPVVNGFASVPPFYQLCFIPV
Chain of 3',5'-cyclic-AMP phosphodiesterase 4B (Homo sapiens) (Q07343 whole entry, looked up): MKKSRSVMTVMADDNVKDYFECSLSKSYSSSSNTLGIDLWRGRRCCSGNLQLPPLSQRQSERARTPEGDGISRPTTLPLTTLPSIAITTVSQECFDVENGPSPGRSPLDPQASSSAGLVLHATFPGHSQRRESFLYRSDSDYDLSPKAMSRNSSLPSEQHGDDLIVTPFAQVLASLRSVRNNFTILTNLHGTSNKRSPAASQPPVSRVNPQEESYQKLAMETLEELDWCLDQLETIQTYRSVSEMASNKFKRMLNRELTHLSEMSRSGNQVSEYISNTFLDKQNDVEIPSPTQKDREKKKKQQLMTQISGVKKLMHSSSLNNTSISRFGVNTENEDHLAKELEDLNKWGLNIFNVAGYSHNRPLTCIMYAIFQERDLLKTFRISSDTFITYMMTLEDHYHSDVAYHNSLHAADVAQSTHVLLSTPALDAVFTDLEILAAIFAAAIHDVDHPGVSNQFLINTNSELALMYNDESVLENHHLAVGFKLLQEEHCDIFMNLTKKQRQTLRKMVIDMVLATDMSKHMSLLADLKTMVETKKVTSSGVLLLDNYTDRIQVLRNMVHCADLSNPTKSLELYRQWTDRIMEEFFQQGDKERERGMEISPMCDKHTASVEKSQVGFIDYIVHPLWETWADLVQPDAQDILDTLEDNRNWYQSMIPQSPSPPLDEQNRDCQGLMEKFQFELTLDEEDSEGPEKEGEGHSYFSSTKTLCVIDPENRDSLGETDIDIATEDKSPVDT

COC(=O)c1cc2c(cn1)[nH]c1ccccc12
inactive: outcome [1] | activity change, negative = inhibition [3] -0.308% | outcome [4] | Potency [5] > 46 µM | Potency [6] > 46 µM | outcome [7] | Potency [8] | outcome [9] | Potency [10] | Potency [12] | Potency [14] | Potency [15] | outcome [16] | outcome [17] | Potency [18] | outcome [19] | outcome [20] | outcome [21] | outcome [22] | Potency [23]
active: Potency [2] 0.631 µM | Potency [11] 15.8 µM | Potency [13] 3.98 µM
